Experimental findings from paper PMC4336329 (PLoS ONE, 2015) are described below.

The structures appear in SMILES notation. The whole screen tested about 310,000 compounds, of which about 14,000 (4.5%) showed an effect of 50% or more. Effects have a minus sign here. Many of the other results were omitted from the sample, so strong results are more common in it than they were.
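Note: peak tail current of the secondary pulse compared with the same well before compound.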

human ether-à-go-go-related gene (hERG) potassium channel, sequence (Q12809 whole entry, looked up): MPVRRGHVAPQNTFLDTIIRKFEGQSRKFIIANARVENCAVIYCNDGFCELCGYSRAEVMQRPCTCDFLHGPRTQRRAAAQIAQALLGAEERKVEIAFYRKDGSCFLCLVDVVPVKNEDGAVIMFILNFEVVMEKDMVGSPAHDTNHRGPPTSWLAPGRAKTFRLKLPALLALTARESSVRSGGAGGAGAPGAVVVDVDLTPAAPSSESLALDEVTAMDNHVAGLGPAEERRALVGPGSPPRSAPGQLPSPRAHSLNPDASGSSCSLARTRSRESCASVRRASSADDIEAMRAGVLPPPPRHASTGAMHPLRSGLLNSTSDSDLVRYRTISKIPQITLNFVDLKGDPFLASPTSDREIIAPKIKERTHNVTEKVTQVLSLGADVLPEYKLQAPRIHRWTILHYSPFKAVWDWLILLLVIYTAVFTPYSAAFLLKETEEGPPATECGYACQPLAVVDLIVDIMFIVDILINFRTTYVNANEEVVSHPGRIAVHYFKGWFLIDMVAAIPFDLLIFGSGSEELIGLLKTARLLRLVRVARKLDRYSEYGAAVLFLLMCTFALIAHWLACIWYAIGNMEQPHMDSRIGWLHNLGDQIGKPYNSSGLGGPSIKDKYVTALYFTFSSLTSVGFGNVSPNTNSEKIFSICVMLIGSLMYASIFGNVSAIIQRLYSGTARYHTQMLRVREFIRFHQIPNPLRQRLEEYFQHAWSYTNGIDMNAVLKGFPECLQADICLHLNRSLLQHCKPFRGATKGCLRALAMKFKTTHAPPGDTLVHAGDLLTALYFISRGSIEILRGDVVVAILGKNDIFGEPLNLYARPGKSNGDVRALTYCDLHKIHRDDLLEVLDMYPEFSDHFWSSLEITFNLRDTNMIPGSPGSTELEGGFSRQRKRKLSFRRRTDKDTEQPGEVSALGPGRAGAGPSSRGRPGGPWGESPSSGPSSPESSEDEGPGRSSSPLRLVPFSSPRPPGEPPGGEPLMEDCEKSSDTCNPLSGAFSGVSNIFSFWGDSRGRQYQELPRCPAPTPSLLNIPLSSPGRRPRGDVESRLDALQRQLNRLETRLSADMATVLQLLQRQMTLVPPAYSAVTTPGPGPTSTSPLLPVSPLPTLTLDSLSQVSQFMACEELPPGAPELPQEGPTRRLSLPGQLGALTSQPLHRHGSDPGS

The test addresses human ether-à-go-go-related gene (hERG) potassium channel (human, UniProt Q12809). Description: primary screen, population patch clamp on CHO cells stably expressing hERG; higher = less effect of the substance.
With `CCN1CCN(CCCNC(=O)c2ccc(NC(=O)C3=C(C)OCCS3)cc2)CC1`, the “hERG current change (%, negative = inhibition) at 10uM” value was 17.6%. The same measure for `CNC(=O)c1csc(Cc2c(Cl)sc3ccc(Cl)cc23)n1`: -2.3%. The same measure for `COc1ccc(-n2nc(C(=O)NCC(=O)NC(C)C)c3ccccc3c2=O)cc1Cl`: 4.05%; for `C=Cc1ccc2c(c1)OCCOCCOCCOCCOCCO2`: -71.2%; for `CCc1nc(C)ccc1OCC(=O)NCCCN(C)C.O=C(O)C(=O)O`: 4.48%. For the compound `COc1ccc2[nH]cc(CCNC(=O)C3CC(=O)N(c4ccc(Cl)cc4)C3)c2c1` (centres unmarked), the “hERG current change (%, negative = inhibition) at 10uM” value is recorded as -10.4%. `COc1ccc(C(=O)N2CCN(c3cnn(-c4ccccc4)c(=O)c3Cl)CC2)cc1`: the “hERG current change (%, negative = inhibition) at 10uM” value is reported as -71.3%.

As to `O=C(CN1CCC(NC(=O)C2CC2)CC1)Nc1ccccc1[N+](=O)[O-]`, the “hERG current change (%, negative = inhibition) at 10uM” value came out at 22.1%. The same measure for `CCCc1ccc(OCc2ccc(C(=O)O)o2)c(OC)c1`: 8.51%; for `COc1cc(C(=O)O/N=C(\N)c2ccc([N+](=O)[O-])cc2)cc(OC)c1OC`: -45.2%; for `COc1ccc(-c2nc(CC(=O)O)cs2)cc1`: 6.7%. Then `O=C(c1ccc(F)cc1)N1CCN(c2cc(=O)[nH]nc2-c2ccccc2)CC1`, with -4.51%; and `Cc1cc(O)cc2c1C(c1ccc(F)cc1)CC1(CC(C)(C)NC(=S)N1)O2` (centres unmarked), with 14.2%; and `COC(=O)CCCC[C@@H]1SC[C@@H](NC(=O)OC)[C@@H]1NC(=O)OC`, with 5.49%. The same measure for `CNC(=O)NC(=O)COC(=O)c1ccc(-n2c(C)ccc2C)cc1`: -7.41%.

In the case of `CCOC(=O)C1CCN(CC(O)COCc2ccc3c(c2)OCO3)CC1.Cl` (centres unmarked), the “hERG current change (%, negative = inhibition) at 10uM” value is reported as -46%. As to `CCn1c(Cc2ccccc2)nnc1SCC(=O)Nc1ccc(N2CCOCC2)c(Cl)c1`, the “hERG current change (%, negative = inhibition) at 10uM” value is listed as -5.94%. Take `Cc1nnc(C)c2c(C)n(C(C)c3ccccc3)c(C)c12` (centres unmarked): the “hERG current change (%, negative = inhibition) at 10uM” value is on record as -20.7%. With `CC(=NCc1cccnc1)c1c(O)n(-c2ccc(C)cc2)c(=O)[nH]c1=O`, the “hERG current change (%, negative = inhibition) at 10uM” value is on record as -8.92%.

Regarding `CN(C)CCCN(C(=O)c1ccco1)c1nc2c(F)cc(F)cc2s1.Cl`, the “hERG current change (%, negative = inhibition) at 10uM” value was -72.2%. For `C=C(C)C(=O)Nc1cccc(C2=NOC3(C2)C[C@@H](C(N)=O)N(C(=O)c2cc([N+](=O)[O-])cc([N+](=O)[O-])c2C)C3)c1` (some centres unmarked), the “hERG current change (%, negative = inhibition) at 10uM” value was 1.96%. Turning to `Fc1cccc(CNc2ncnc3ccc(-c4ccc5c(c4)OCO5)cc23)c1`, the “hERG current change (%, negative = inhibition) at 10uM” value is listed as -31%. As to `Cc1sc2ncnc(NCc3cccnc3)c2c1C`, the “hERG current change (%, negative = inhibition) at 10uM” value is listed as -55%. In the case of `CCNc1nc(NCC)nc(N/N=C/c2ccccc2)n1`, the “hERG current change (%, negative = inhibition) at 10uM” value is recorded as 4.81%.

On to `Cc1ccc(-c2cc(C(=O)NC3CCN(Cc4ccccc4)CC3)c3ccccc3n2)cc1`, for which the “hERG current change (%, negative = inhibition) at 10uM” value was determined as 7.42%.

As to `COc1ccc2nc(N(CCN(C)C)C(=O)c3ccc4c(c3)OCCO4)sc2c1.Cl`, the “hERG current change (%, negative = inhibition) at 10uM” value was -35.3%.
